Source: PubChem (National Center for Advancing Translational Sciences (NCATS))
Hits are enriched below; roughly 8% of the tested compounds scored in any of these assays.
KB-3-1 cytotox = KB-3-1 parental cell cytotoxicity. KB-3-1 viability, CellTiter-Glo ATP luminescence, 72 h. Potency, µM (titrated, usually from 46.1 µM), hits mostly cytotoxic. 1.4% of 400,000 active. AID 1347075; also: % is scaled to controls: 0 for no effect and ±100 for the full control effect; nearly all actives have a fitted effect of over 60% in size
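Here the drug-naive KB-3-1 line serves as comparator for MDR sub-line selectivity; cells received compound titrations, 72 h at 37 °C, then CellTiter-Glo readout.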
HT1080 IDH1KD tx = HT-1080 IDH1 knockdown cell toxicity (counter line) | AID 686971 | 2% of 360,000 active | HT-1080 IDH1 knockdown viability, ATP luminescence, 48 h | Potency, µM (top dose mostly 46.1 µM), for inactives: at the top dose activity, negative = toxicity, most hits filed as cytotoxic;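 also: 0% = DMSO wells and -100% = cell-free medium wells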
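Knockdown cells (IDH1KD HT-1080) received compounds 2 h after plating at 750 cells/well and were kept 48 h at 37 °C in 5% FBS RPMI. A CellTiter-Glo luminescence read gave % activity for curve fitting.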
KB-V1 MDR tox = KB-V1 MDR subline cytotoxicity | Potency, µM (doses to about 46.1 µM), actives largely listed as cytotoxic | 3.4% of 400,000 active | AID 1347076 | KB-V1 MDR cells viability, CellTiter-Glo, 72 h; also: % is scaled to controls: 0 for no effect and ±100 for the full control effect; nearly all actives have a fitted effect of over 60% in size
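Luminescent ATP read-out (CellTiter-Glo, 10 min) measures survival of drug-selected KB-V1 MDR cells after 72 h, 37 degrees C compound exposure. Medium: phenol-red-free DMEM, 10% FBS. Values from fitted concentration-response curves.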
MCF10A rereplic = induces DNA re-replication in MCF 10a normal breast cells. MCF 10A DNA re-replication, Hoechst nuclear intensity, 48 h. Potency, µM (doses to about 46.1 µM), without a hit: at the top dose activity, positive = re-replication, actives largely listed as activators. 2.9% of 350,000 active. AID 624296; also: % of control where 0% means no effect; nearly all actives have a fitted effect of over 50% in size
HT1080-NT tox = kills 2HG-producing HT-1080-NT fibrosarcoma cells | 1.6% of 360,000 active | HT-1080-NT fibrosarcoma viability, CellTiter-Glo ATP luminescence, 48 h | Potency, µM (titrated, usually from 46.1 µM), without a hit: top-dose activity, negative = less viability, hits mostly cytotoxic;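 also: NT is the 2HG producing partner of a matched IDH1 knockdown line; 0% = DMSO-treated cells and -100% = media-only wells without cells; nearly all actives have a fitted effect of over 55% in size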
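Toxicity toward the 2HG-producing NT line was scored as %Activity, normalised to DMSO and no-cell wells, from CellTiter-Glo luminescence after 48 hours' treatment.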
SW480 rerep = inducers of DNA re-replication in SW480 colon cancer cells; SW480 DNA re-replication, Hoechst DNA content imaging, 48 h; Potency, µM (doses to about 46.1 µM), inactives show top-dose re-replication activation, actives largely listed as activators; 1.8% of 340,000 active; also: % of control where 0% means no effect; nearly all actives have a fitted effect of over 55% in size
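SW480 cells exposed to compounds for 48 hr at 37 C, 5% CO2, then Hoechst-stained 40 min. Nuclear DNA content imaged by fluorescence scanning (405 nm excitation, 500-530 nm emission); re-replication scored as increased high-intensity nuclei.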
* marks the source's active call; other numbers are inactive results; ! = not active in a repeat; [ ] = another dose, or the depositor's remark. Calls follow the shape of the dose curve; as a rule, active = well fitted curve in the direction sought with a large enough effect; inconclusive = small, poorly fitted or top-dose-only effect, or another doubt; inactive = no such curve, though single readings can be large; an effect the other way counts as inactive or inconclusive. Potency is read from the fitted curve at half-maximal effect.

What do the screens show for `C1=C(c2c[nH]c3ccccc23)CCN(Cc2ccccc2)C1`?
KB-3-1 cytotox: inconclusive; HT1080 IDH1KD tx: inconclusive; KB-V1 MDR tox: inactive; MCF10A rereplic: 16µM*; HT1080-NT tox: inconclusive; SW480 rerep: 13µM*

Results for O=c1c2ccccc2c(C=Nc2ccc(O)cc2)c(O)n1Cc1ccccc1 ?
KB-3-1 cytotox: inactive; HT1080 IDH1KD tx: -2%; KB-V1 MDR tox: inconclusive; MCF10A rereplic: inconclusive; HT1080-NT tox: 2%; SW480 rerep: 21µM*

What do the screens show for `CC(C)NC(=O)COC(=O)c1ccc(S(=O)(=O)N2CCCC2)cc1`?
KB-3-1 cytotox: inactive; HT1080 IDH1KD tx: 1%; KB-V1 MDR tox: inactive; MCF10A rereplic: -7%; HT1080-NT tox: 14%; SW480 rerep: 1%

Results for COc1ccccc1CCNC1C2CC3CC(C2)CC1C3 (stereo unspecified) ?
KB-3-1 cytotox: inactive; HT1080 IDH1KD tx: -11%; KB-V1 MDR tox: 15µM*; MCF10A rereplic: 14%; HT1080-NT tox: -16%; SW480 rerep: inconclusive

How did CC12CC[C@H]3[C@@H](CCC4(O)C[C@H](O)CCC34/C=N/NC(=O)c3ccc(O)cc3)C1(O)CCC2C1=CC(=O)OC1 (stereo partly specified) do in these assays?
KB-3-1 cytotox: inactive; HT1080 IDH1KD tx: 6%; KB-V1 MDR tox: inactive; MCF10A rereplic: 0%; HT1080-NT tox: 0%; SW480 rerep: -9%

Results for C[C@H]1COC(=O)[C@@H](Cc2ccc(F)cc2)CC/C=C/C[C@@H](CC(=O)N(CCO)Cc2ccccc2)C(=O)N1 ?
KB-3-1 cytotox: inactive; HT1080 IDH1KD tx: 4%; KB-V1 MDR tox: inconclusive; MCF10A rereplic: 1%; HT1080-NT tox: -14%; SW480 rerep: -11%

What do the screens show for `COc1cc2c(c(OC)c1OC)-c1ccc(O)c(=O)cc1[C@@H](N)CC2`?
KB-3-1 cytotox: inactive; HT1080 IDH1KD tx: inconclusive; KB-V1 MDR tox: inactive; MCF10A rereplic: -1%; HT1080-NT tox: inconclusive; SW480 rerep: 6%

What do the screens show for `Cc1cccc(-n2c(/C=C/c3c[nH]c4ccccc34)nc3ccccc3c2=O)c1`?
KB-3-1 cytotox: inactive; KB-V1 MDR tox: inconclusive

Results for Clc1ccc(C[n+]2c(-c3ccccc3)cc(-c3ccccc3)cc2-c2ccccc2)cc1 ?
KB-3-1 cytotox: 10µM*; HT1080 IDH1KD tx: 10µM*; KB-V1 MDR tox: inactive; MCF10A rereplic: inconclusive; HT1080-NT tox: 16µM*; SW480 rerep: 5%

What do the screens show for `O=c1nc(/C=C/c2ccc(Cl)cc2Cl)cc(C(F)(F)F)[nH]1`?
KB-3-1 cytotox: inactive; HT1080 IDH1KD tx: -11%; KB-V1 MDR tox: inactive; MCF10A rereplic: 6.5µM*; HT1080-NT tox: -5%; SW480 rerep: -9%

How did O=C(c1ccc2c(c1)N(Cc1c(F)cccc1Cl)C(=O)c1ccccc1S2)N1CCC2(CC1)OCCO2 do in these assays?
KB-3-1 cytotox: inactive; KB-V1 MDR tox: inactive

What do the screens show for `CCOc1ccc(-n2c(-c3cccs3)nc3ccccc3c2=O)cc1`?
KB-3-1 cytotox: inactive; HT1080 IDH1KD tx: 10%; KB-V1 MDR tox: inactive; MCF10A rereplic: -8%; HT1080-NT tox: 0%; SW480 rerep: 3%

Results for CCCNC(=O)c1c(N)n(CC2CCCO2)c2nc3ccccc3nc12 (stereo unspecified) ?
KB-3-1 cytotox: inactive; HT1080 IDH1KD tx: -22%; KB-V1 MDR tox: inconclusive; MCF10A rereplic: 18µM*; HT1080-NT tox: -16%; SW480 rerep: 16µM*

Results for CCN(CC)c1ccc(N=Cc2c(O)n(Cc3ccccc3)c(=O)[nH]c2=O)cc1 ?
KB-3-1 cytotox: inactive; HT1080 IDH1KD tx: -15%; KB-V1 MDR tox: inconclusive; MCF10A rereplic: inconclusive; HT1080-NT tox: -2%; SW480 rerep: 0.52µM*!

How did COc1cc(NS(=O)(=O)c2ccc3c(c2)oc(=O)n3C)cc(OC)c1OC do in these assays?
KB-3-1 cytotox: 7.3µM*; HT1080 IDH1KD tx: inconclusive; KB-V1 MDR tox: inconclusive; MCF10A rereplic: inconclusive; HT1080-NT tox: inconclusive; SW480 rerep: 21µM*

Results for O=C(CN1CCCC2CCCCC21)c1ccc(I)cc1 (stereo unspecified) ?
KB-3-1 cytotox: inactive; KB-V1 MDR tox: inactive

How did O=c1[nH]c(=O)n(-c2ccccc2)c(O)c1/C=C1/C(c2ccccc2)=Nc2ccccc21 do in these assays?
KB-3-1 cytotox: 3.3µM*; HT1080 IDH1KD tx: 2.1µM*; KB-V1 MDR tox: 2.9µM*; MCF10A rereplic: 2.1µM*; HT1080-NT tox: 4.1µM*; SW480 rerep: inconclusive

Results for O=c1c2ccccc2nc(/C=C/c2ccc(O)cc2)n1-c1cccc(O)c1 ?
KB-3-1 cytotox: inactive; HT1080 IDH1KD tx: inconclusive; KB-V1 MDR tox: inactive; MCF10A rereplic: 23µM*; HT1080-NT tox: -22%; SW480 rerep: inconclusive

How did COc1ccc(CC(=O)NC(=S)NNC(=O)COc2c(C)cccc2C)cc1 do in these assays?
KB-3-1 cytotox: inconclusive; HT1080 IDH1KD tx: 5%; KB-V1 MDR tox: inactive; MCF10A rereplic: inconclusive; HT1080-NT tox: -4%; SW480 rerep: -9%

What do the screens show for `CCn1c(O)c(C(=O)CC2NCCc3ccccc32)c(=O)n(CC)c1=S` (stereo unspecified)?
KB-3-1 cytotox: inactive; HT1080 IDH1KD tx: -18%; KB-V1 MDR tox: inactive; MCF10A rereplic: 21µM*; HT1080-NT tox: -1%; SW480 rerep: 2%

Results for NS(=O)(=O)c1cc(C2(O)NC(=O)c3ccccc32)ccc1Cl (stereo unspecified) ?
KB-3-1 cytotox: inactive; HT1080 IDH1KD tx: 0%; KB-V1 MDR tox: inactive; MCF10A rereplic: -42%; HT1080-NT tox: -3%; SW480 rerep: -47%

Results for CCc1nc2ccc(Br)cc2c(=O)n1-c1ccccc1C(F)(F)F ?
KB-3-1 cytotox: inactive; HT1080 IDH1KD tx: 0%; KB-V1 MDR tox: inactive; MCF10A rereplic: 24%; HT1080-NT tox: 2%; SW480 rerep: 0%

How did C=CC[N+](C)(C)c1ccc(CCC(=O)CCc2ccc([N+](C)(C)CC=C)cc2)cc1 do in these assays?
KB-3-1 cytotox: inactive; HT1080 IDH1KD tx: 7%; KB-V1 MDR tox: inactive; MCF10A rereplic: -15%; HT1080-NT tox: 18%; SW480 rerep: -21%

Results for Cc1cccc(NC(N)=S)c1 ?
KB-3-1 cytotox: inactive; HT1080 IDH1KD tx: -4%; KB-V1 MDR tox: inactive; MCF10A rereplic: -5%; HT1080-NT tox: -13%; SW480 rerep: 6%

What do the screens show for `C=CCn1c(=O)c(C=Nc2c(OC)cccc2[N+](=O)[O-])c(O)n(CCCC)c1=O`?
KB-3-1 cytotox: inactive; HT1080 IDH1KD tx: -9%; KB-V1 MDR tox: inactive; MCF10A rereplic: 7.3µM*; HT1080-NT tox: -1%; SW480 rerep: inconclusive

Results for COc1ccc(-n2nnnc2C(CCc2ccccc2)N2CCC(n3c(=O)[nH]c4ccccc43)CC2)cc1 (stereo unspecified) ?
KB-3-1 cytotox: inconclusive; HT1080 IDH1KD tx: 13µM*; KB-V1 MDR tox: inconclusive; HT1080-NT tox: 16µM*

How did O=C(c1ccc(CNS(=O)(=O)c2ccc(Br)cc2)cc1)N1CCC2(CC1)OCCO2 do in these assays?
KB-3-1 cytotox: inactive; HT1080 IDH1KD tx: -1%; KB-V1 MDR tox: inactive; MCF10A rereplic: inconclusive; HT1080-NT tox: 0%; SW480 rerep: 0.58µM*!
